{
  "source": "the supplement of paper PMC9135407",
  "test_system": "primary human hepatic stellate cells (donor 1)",
  "assay": "scaled lipid accumulation score (0 = DMSO-like, 1 = nortriptyline-like); higher = stronger HSC inactivation (lipid re-accumulation), active = hit call of the paper",
  "conditions": "48 h",
  "key": {"[1]": {"conditions": "library stock concentration: 10 mM"}, "[2]": {"conditions": "library stock concentration: 1 mM"}, "[3]": {"conditions": "library stock concentration: 3.33 mM"}, "[4]": {"conditions": "library stock concentration: 80 uM"}, "[5]": {"conditions": "library stock concentration: 400 uM"}, "[6]": {"conditions": "library stock concentration: 2 mM"}},
  "note": "Several values for one entry are separate records, joined by “and”; a condition that tells them apart may be missing. Equal entries are not always repeated. Structures can show the parent of a compound that is named as a salt. Among all 5,800 compounds or so, about 620 (11%) showed activity. The list comes from a sample in which actives are over-represented; it also holds similar structures and randomly drawn compounds. A number with no mark means an inactive call.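 How the source made its calls: active = score above a cut-off or among the top three wells of a plate; in these data no inactive exceeds 0.85.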",
  "data": [
    {"molecule": "OC[C@H]1O[C@H]([S-])[C@H](O)[C@@H](O)[C@@H]1O.[Au+]", "note": "[Aurothioglucose]", "values": [
      {"measurement": "scaled lipid accumulation score", "setting": "library stock concentration: 5.1 mM", "result": 0.336},
      {"measurement": "scaled lipid accumulation score", "setting": "[1]", "result": 0.397}
    ]},
    {"molecule": "Oc1cc(O)c2c(c1)O[C@H](c1ccc(O)c(O)c1)[C@@H](O)C2", "note": "(racemic) [Catechin-(+,-) hydrate]", "values": [
      {"measurement": "scaled lipid accumulation score", "result": "≤ 0"}
    ]},
    {"molecule": "CCCCCCCCCCCCCCCCOCC(CO)OC", "note": "(stereo not drawn) [1-Hexadecyl-2-O-methyl-glycerol]", "values": [
      {"measurement": "scaled lipid accumulation score", "setting": "[2]", "result": 0.003}
    ]},
    {"molecule": "CCCCC(C)(C)[C@H](O)C=C[C@H]1[C@H](O)CC(=O)[C@@H]1CCCCCCC(=O)O", "note": "[16,16-dimethyl Prostaglandin E1]", "values": [
      {"measurement": "scaled lipid accumulation score", "setting": "[2]", "result": "≤ 0"}
    ]},
    {"molecule": "CCC(O)/C=C/C=O", "note": "(stereo not drawn) [4-hydroxy Hexenal]", "values": [
      {"measurement": "scaled lipid accumulation score", "setting": "[2]", "result": "≤ 0"}
    ]},
    {"molecule": "CCCCC[C@H](O)/C=C/[C@H]1[C@H](O)CC(=O)[C@@H]1CCCCCCC(=O)NCCO", "note": "[Prostaglandin E1 Ethanolamide]", "values": [
      {"measurement": "scaled lipid accumulation score", "setting": "[2]", "result": "≤ 0"}
    ]},
    {"molecule": "O=c1cc(-c2ccc(O)cc2)oc2cc(O[C@@H]3O[C@H](CO)[C@@H](O)[C@H](O)[C@H]3O)cc(O)c12", "note": "[Cosmosiin]", "values": [
      {"measurement": "scaled lipid accumulation score", "setting": "[1]", "result": 0.333}
    ]},
    {"molecule": "CC(C)=CCC/C(C)=C\\CO", "note": "[Nerol]", "values": [
      {"measurement": "scaled lipid accumulation score", "setting": "[1]", "result": "≤ 0"}
    ]},
    {"molecule": "CC(C)=CCC/C(C)=C/CC/C(C)=C/CC[C@]1(C)CCc2cc(O)c(C)c(C)c2O1", "note": "[.gamma.-Tocotrienol]", "values": [
      {"measurement": "scaled lipid accumulation score", "setting": "[2]", "result": "≤ 0"}
    ]},
    {"molecule": "CC12CC3CC(C)(C1)CC(N)(C3)C2.Cl", "note": "[Memantine hydrochloride]", "values": [
      {"measurement": "scaled lipid accumulation score", "setting": "[1]", "result": "1.05 (active)"}
    ]},
    {"molecule": "NC12CC3CC(CC(C3)C1)C2", "note": "[Amantadine HCl]", "values": [
      {"measurement": "scaled lipid accumulation score", "setting": "[3]", "result": "≤ 0"},
      {"measurement": "scaled lipid accumulation score", "setting": "[1]", "result": 0.042}
    ]},
    {"molecule": "NC12CC3CC(CC(C3)C1)C2", "note": "[Adamantamine fumarate]", "values": [
      {"measurement": "scaled lipid accumulation score", "result": 0.029}
    ]},
    {"molecule": "NC12CC3CC(CC(C3)C1)C2", "note": "[Amantadine hydrochloride]", "values": [
      {"measurement": "scaled lipid accumulation score", "setting": "[1]", "result": "0.29 and 0.659"},
      {"measurement": "scaled lipid accumulation score", "setting": "library stock concentration: 10.7 mM", "result": 0.031}
    ]},
    {"molecule": "CC12CC3CC(C)(C1)CC(N)(C3)C2", "note": "[Memantine hydrochloride]", "values": [
      {"measurement": "scaled lipid accumulation score", "setting": "library stock concentration: 9.3 mM", "result": 0.689},
      {"measurement": "scaled lipid accumulation score", "setting": "[1]", "result": "0.344 and 0.653 and 0.597"}
    ]},
    {"molecule": "CC12CC3CC(C)(C1)CC(N)(C3)C2", "values": [
      {"measurement": "scaled lipid accumulation score", "setting": "[1]", "result": "0.869 (active)"}
    ]},
    {"molecule": "NC12CC3CC(CC(C3)C1)C2", "note": "[Symmetrel]", "values": [
      {"measurement": "scaled lipid accumulation score", "setting": "[1]", "result": 0.158}
    ]},
    {"molecule": "CC12CC3CC(C)(C1)CC(N)(C3)C2", "note": "[Memantine HCl]", "values": [
      {"measurement": "scaled lipid accumulation score", "setting": "[3]", "result": 0.012},
      {"measurement": "scaled lipid accumulation score", "setting": "[1]", "result": 0.415}
    ]},
    {"molecule": "CC12CC3CC(C)(C1)CC(N)(C3)C2", "note": "[Memantine Hydrochloride]", "values": [
      {"measurement": "scaled lipid accumulation score", "result": 0.399}
    ]},
    {"molecule": "COC(=O)CCCCCCC1C(O)CC(O)C1CCC(O)C#Cc1ccccc1F", "note": "(stereo not drawn)", "values": [
      {"measurement": "scaled lipid accumulation score", "setting": "[2]", "result": "≤ 0"}
    ]},
    {"molecule": "NC(=S)NCCC[C@H](N)C(=O)O", "note": "[L-Thiocitrulline (hydrochloride)]", "values": [
      {"measurement": "scaled lipid accumulation score", "setting": "[2]", "result": 0.048}
    ]},
    {"molecule": "NC(=S)NCCC[C@H](N)C(=O)O", "note": "[Thiocitrulline [L-Thiocitrulline]]", "values": [
      {"measurement": "scaled lipid accumulation score", "setting": "library stock concentration: 26.1 mM", "result": 0.069}
    ]},
    {"molecule": "Cc1cccc(CC(=O)N2CCc3c2ccc(-c2cn(C)c4ncnc(N)c24)c3F)n1", "values": [
      {"measurement": "scaled lipid accumulation score", "setting": "[3]", "result": "≤ 0"},
      {"measurement": "scaled lipid accumulation score", "setting": "[1]", "result": "≤ -0.001"}
    ]},
    {"molecule": "COc1cc(C(=O)NCc2ccc(OCCN(C)C)cc2)cc(OC)c1OC", "note": "[Trimethobenzamide hydrochloride]", "values": [
      {"measurement": "scaled lipid accumulation score", "result": "≤ 0"},
      {"measurement": "scaled lipid accumulation score", "setting": "library stock concentration: 4.7 mM", "result": 0.028},
      {"measurement": "scaled lipid accumulation score", "setting": "[1]", "result": "≤ 0"}
    ]},
    {"molecule": "CCC(CC)CNc1cc(C(=O)NCCN(C)C)cc(S(=O)(=O)Nc2ccc(OC)cc2)c1", "values": [
      {"measurement": "scaled lipid accumulation score", "setting": "[1]", "result": "0.996 (active)"}
    ]},
    {"molecule": "CCN(CC)CCNC(=O)c1ccc(NS(C)(=O)=O)cc1", "note": "[Sematilide monohydrochloride monohydrate]", "values": [
      {"measurement": "scaled lipid accumulation score", "setting": "[1]", "result": "≤ -0.07"}
    ]},
    {"molecule": "O=c1[nH][nH]c2nnc(-c3c(-c4ccccc4)nn4ccccc34)cc12", "note": "[ERK Inhibitor II, Negative Control]", "values": [
      {"measurement": "scaled lipid accumulation score", "setting": "[3]", "result": "≤ 0"}
    ]},
    {"molecule": "C=CC[N+]1([C@H]2C[C@H]3[C@@H]4CC[C@H]5C[C@H](O)[C@@H](N6CCOCC6)C[C@]5(C)[C@H]4CC[C@]3(C)[C@H]2OC(C)=O)CCCC1", "note": "[Rocuronium Bromide]", "values": [
      {"measurement": "scaled lipid accumulation score", "setting": "[3]", "result": "≤ 0"},
      {"measurement": "scaled lipid accumulation score", "setting": "[1]", "result": "≤ 0"}
    ]},
    {"molecule": "COc1ccc(C2(O)OC(=O)C(c3ccc4c(c3)OCO4)=C2Cc2cc(OC)c(OC)c(OC)c2)cc1", "note": "(stereo not drawn)", "values": [
      {"measurement": "scaled lipid accumulation score", "setting": "[1]", "result": 0.037}
    ]},
    {"molecule": "CCCCCCCCCCCC(=O)CC(=O)N[C@H]1CCOC1=O", "note": "[N-3-oxo-tetradecanoyl-L-Homoserine lactone]", "values": [
      {"measurement": "scaled lipid accumulation score", "setting": "[2]", "result": "≤ 0"}
    ]},
    {"molecule": "CC/C=C\\C/C=C\\C/C=C\\CCCCCCCCCCCC(=O)O", "note": "[Docosatrienoic acid (22:3 n-3)]", "values": [
      {"measurement": "scaled lipid accumulation score", "setting": "[2]", "result": "≤ -0.021"}
    ]},
    {"molecule": "COc1cccc2c1[C@@H]1CN(CCCCn3c(=O)[nH]c4c(sc5ncc(-c6ccccc6)nc54)c3=O)C[C@@H]1CO2.Cl", "note": "[Fiduxosin hydrochloride]", "values": [
      {"measurement": "scaled lipid accumulation score", "setting": "[1]", "result": "0.863 (active)"}
    ]},
    {"molecule": "COc1ccc(/C=C/c2ccccc2F)cc1", "values": [
      {"measurement": "scaled lipid accumulation score", "setting": "[2]", "result": 0.063}
    ]},
    {"molecule": "C/N=C(/NC#N)NCCSCc1csc(NC(=N)N)n1", "note": "[Tiotidine]", "values": [
      {"measurement": "scaled lipid accumulation score", "setting": "library stock concentration: 6.4 mM", "result": "≤ -0.006"},
      {"measurement": "scaled lipid accumulation score", "setting": "[1]", "result": 0.044}
    ]},
    {"molecule": "COc1cc2nc(N3CCCN(C)CC3)nc(NC3CCN(Cc4ccccc4)CC3)c2cc1OC", "values": [
      {"measurement": "scaled lipid accumulation score", "setting": "[4]", "result": "≤ 0"},
      {"measurement": "scaled lipid accumulation score", "setting": "[5]", "result": "≤ 0"},
      {"measurement": "scaled lipid accumulation score", "setting": "[6]", "result": 0.569},
      {"measurement": "scaled lipid accumulation score", "setting": "[3]", "result": 0.42},
      {"measurement": "scaled lipid accumulation score", "setting": "[1]", "result": "0.096 and 0.353 and 0.204"}
    ]},
    {"molecule": "COc1cc2c(NC3CCN(C(C)C)CC3)nc(C3CCCCC3)nc2cc1OCCCN1CCCC1", "values": [
      {"measurement": "scaled lipid accumulation score", "setting": "[4]", "result": "≤ 0"},
      {"measurement": "scaled lipid accumulation score", "setting": "[5]", "result": "≤ 0"},
      {"measurement": "scaled lipid accumulation score", "setting": "[6]", "result": 0.354},
      {"measurement": "scaled lipid accumulation score", "setting": "[1]", "result": 0.14}
    ]},
    {"molecule": "COc1cc2nc(N3CCCN(C)CC3)nc(NC3CCN(Cc4ccccc4)CC3)c2cc1OC.Cl.Cl.Cl.O", "values": [
      {"measurement": "scaled lipid accumulation score", "setting": "[2]", "result": "0.804 (active)"}
    ]},
    {"molecule": "Nc1nccc(-c2c(-c3ccc(F)cc3)ncn2C2CCNCC2)n1", "values": [
      {"measurement": "scaled lipid accumulation score", "setting": "[3]", "result": "≤ 0"}
    ]},
    {"molecule": "O=S1(=O)c2cccc3cccc(c23)N1CCCN1CCN(c2ccc(F)cc2)CC1", "note": "[Fananserin]", "values": [
      {"measurement": "scaled lipid accumulation score", "setting": "[1]", "result": 0.048}
    ]},
    {"molecule": "CS(=O)(=O)O.N=C(N)SCCc1ccc(OCc2ccc([N+](=O)[O-])cc2)cc1", "note": "[KB-R7943 mesylate]", "values": [
      {"measurement": "scaled lipid accumulation score", "setting": "[1]", "result": "0.99 (active)"}
    ]},
    {"molecule": "N=C(N)SCCc1ccc(CCSC(=N)N)cc1", "note": "[1,4-PBIT (dihydrobromide)]", "values": [
      {"measurement": "scaled lipid accumulation score", "setting": "[2]", "result": 0.049}
    ]},
    {"molecule": "N=C(N)SCCc1cccc(CCSC(=N)N)c1", "note": "[1,3-PBIT (dihydrobromide)]", "values": [
      {"measurement": "scaled lipid accumulation score", "setting": "[2]", "result": "≤ 0"}
    ]}
  ]
}
